Bioassay records deposited in PubChem BioAssay by Broad Institute.
aSyn 5UTR act – Activators via SNCA 5'UTR binding, MLPCN | actives 7.1% (n = 300,000) | AID 1814 | alpha-synuclein 5'UTR reporter, activators screen | activity score, % (tested at 7.5 µM), hits read low; in the data active = activity score below about -60%
Of the large screens only hits and unclear results are named; the others gave an inactive call. These entries were drawn from the full list.

CN(CC1COc2ccccc2O1)C(=O)c1ccc(N(C)C)cc1 (configuration not stated)	aSyn 5UTR act -62
CC(C)c1nc2oc3ccccc3c(=O)c2c(=O)n1-c1ccccc1	aSyn 5UTR act -324.5
COc1ccc(OCCOc2ccccc2[N+](=O)[O-])cc1	aSyn 5UTR act -153
COc1ccc(Nc2nc(N)c3ccccc3n2)c(OC)c1	aSyn 5UTR act -198
O=C(CCCc1nc(-c2ccccc2Cl)no1)NC1CCCC1	none
COc1ccc(C(=O)Nc2ccc(C(F)(F)F)n(C)c2=O)cc1	aSyn 5UTR act -151.3
Cc1ccc(NC(=O)c2ccc(NCCN)c([N+](=O)[O-])c2)cc1Cl	aSyn 5UTR act -85.1
CC(=O)c1ccc(NC(=S)NNC(=O)c2ccncc2)cc1	aSyn 5UTR act -70
Cc1cccc(C)c1OCC(=O)N/N=C/c1ccc2c(c1)OCO2	aSyn 5UTR act -85.2
Cc1cccc(Nc2nc(-c3sc(C)nc3C)cs2)c1	aSyn 5UTR act -149
CCC1(C)Cc2c(sc(NC(=S)NC(=O)c3ccccc3)c2C#N)CO1 (configuration not stated)	aSyn 5UTR act -145.5
CC(C)(C)c1ccc(-c2noc(CCC(=O)NCC3CCCO3)n2)cc1 (configuration not stated)	none
CC(CC(=O)Nc1ccc2c(c1)OCO2)c1ccccc1 (configuration not stated)	aSyn 5UTR act -92
N/C(=N\OC(=O)c1cccnc1)c1ccc(Cl)cc1Cl	aSyn 5UTR act -153
Cn1c(SCc2c(Cl)cccc2Cl)nnc1-c1cccs1	aSyn 5UTR act -62
O=C(Nc1nnc(C2CC2)s1)c1cc(-c2ccccc2)nn1-c1ccccc1	aSyn 5UTR act -94.5
CN(CCC#N)C(=O)c1cc2c(s1)-c1ccccc1SC2	aSyn 5UTR act -91
O=C(Nc1ccc2oc(-c3ccccc3)nc2c1)c1ccccc1F	aSyn 5UTR act -257
Cc1cc(NCCCn2ccnc2)n2nc(C)c(-c3ccccc3)c2n1	aSyn 5UTR act -140
CCN1CCc2c(sc(NC(=O)C3COc4ccccc4O3)c2C(N)=O)C1 (configuration not stated)	aSyn 5UTR act -96.2
O=C(Nc1ccc2c(c1)OCCO2)c1cccc2nc3ccccc3nc12	none
Cc1ccc2nc(NC(=O)CN3C(=O)NC4(CCCCC4)C3=O)sc2c1	aSyn 5UTR act -82.4
Cc1c(C(=O)Nc2cccc([N+](=O)[O-])c2)cnn1-c1ccccc1	aSyn 5UTR act -137.1
Cc1ccc(NC2=C(Cl)C(=O)N(C3CCCCC3)C2=O)cc1	aSyn 5UTR act -124
O=[N+]([O-])c1cccnc1NCCNc1ncc(C(F)(F)F)cc1Cl	aSyn 5UTR act -178
COc1ccc(NC(=O)Nc2nc3ccccc3s2)cc1	aSyn 5UTR act -149.8
Cn1c(=O)n(CCOc2ccccc2Cl)c2ccccc21	aSyn 5UTR act -98.7
CN(C)c1ccc(/C=N\NC(=O)c2csnn2)cc1	aSyn 5UTR act -146
CC(=O)O[C@]1(C(C)=O)CC[C@H]2[C@@H]3C=CC4=CC(=O)C=C[C@]4(C)[C@H]3CC[C@@]21C	aSyn 5UTR act -83.0
Cc1ccc(OC(=O)COc2ccccc2)c(-n2nc3ccccc3n2)c1	aSyn 5UTR act -177.6
CS(=O)(=O)c1ccc2nc(NC(=O)c3cc4ccccc4o3)sc2c1	aSyn 5UTR act -167
O=C(Nc1ccccn1)C1COc2ccccc2O1 (configuration not stated)	aSyn 5UTR act -177
O=C(CSc1ccccn1)Nc1ccc2c(c1)oc1ccccc12	aSyn 5UTR act -122.4
C(=N\Nc1nc2ccccc2s1)/c1ccccn1	none
CCC(C)NC(=O)c1cc(-c2ccccc2O)on1 (configuration not stated)	aSyn 5UTR act -83
Cc1nc2cc(NC(=O)Nc3nccs3)ccc2n1C	aSyn 5UTR act -99.3
Clc1c(CSc2nc3ccccc3o2)nc2sccn12	aSyn 5UTR act -117
Cc1ccc(/C=N/N2CCN(c3ccccc3)CC2)cc1	aSyn 5UTR act -99.7
Cc1cc(C(F)(F)F)c(C#N)c(SCC(=O)Nc2nc3cc(Br)ccc3s2)n1	aSyn 5UTR act -176
COc1cccc(C(=O)Oc2c(CN3CCOCC3)cc(Cl)c3cccnc23)c1	none
CCSc1nnc(NC(=O)/C=C/c2ccco2)s1	aSyn 5UTR act -320.5
COc1ccc(Cc2nc(-c3cccs3)no2)cc1	aSyn 5UTR act -115.3
O=C(N/N=C/c1ccncc1)c1nc2ccccc2c(=O)[nH]1	aSyn 5UTR act -66
Cc1cc(COc2ccccc2)oc1C(=O)O	aSyn 5UTR act -107.5
O=C(Nc1ccc(N2CCOCC2)cc1)c1cc2c(s1)CCCC2	aSyn 5UTR act -69
O=C(NCc1ccccn1)C(=O)Nc1ccccc1	aSyn 5UTR act -150
Cn1c(CNc2nc3ccccc3n2C)nc2ccccc21	aSyn 5UTR act -81.4
Cc1oc(=O)c(NC(=O)c2ccccc2)cc1C(=O)c1ccccc1	aSyn 5UTR act -205
O=C(/C=C/c1ccco1)Nc1ccc2c(c1)OCO2	aSyn 5UTR act -187.7
